Where “and” joins values, the source holds several entries; their conditions need not be identical. Equal values may be shown once.
Assays:
U-2932 [1] = assay: growth inhibition by drug plus 177Lu-lilotomab satetraxetan (1 - RLU/untreated control) (fraction); higher = stronger inhibition; settings: 177Lu-lilotomab satetraxetan 1 ug/ml
In short: (§1)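 RIVA or U-2932 cells were left untreated or pretreated for 18 h with a radiolabelled anti-CD37 antibody conjugate (~600 MBq/mg) at 0.5 µg/ml for RIVA or 1 µg/ml for U-2932. The cells were then washed and seeded at 3,000 cells/well on plates pre-printed with the Selleck Cambridge Cancer Compound library, dosed at 10/100 nM for RIVA and 10/1,000 nM for U-2932. From day 3, RealTime-Glo luminescence was read daily after 1 h at 37°C. Growth inhibition was taken as one minus RLU over the mean of the untreated no-drug wells, of which there were 48 per plate.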

RIVA [2] = assay: as above; settings: 177Lu-lilotomab satetraxetan 0.5 ug/ml
In short: as §1

RIVA [3] = assay: growth inhibition by drug alone (1 - RLU/untreated control) (fraction); higher = stronger inhibition; settings: 177Lu-lilotomab satetraxetan 0 ug/ml
In short: as §1

U-2932 [4] = assay: as above; settings: 177Lu-lilotomab satetraxetan 0 ug/ml
In short: as §1

Structure (SMILES) | growth inhibition by drug plus 177Lu-lilotomab satetraxetan (U-2932 [1]; 10 nM, time (day): 3) | growth inhibition by drug plus 177Lu-lilotomab satetraxetan (U-2932 [1]; 10 nM, time (day): 4) | growth inhibition by drug plus 177Lu-lilotomab satetraxetan (U-2932 [1]; 10 nM, time (day): 5) | growth inhibition by drug plus 177Lu-lilotomab satetraxetan (U-2932 [1]; 10 nM, time (day): 6) | growth inhibition by drug plus 177Lu-lilotomab satetraxetan (U-2932 [1]; 1000 nM, time (day): 3) | growth inhibition by drug plus 177Lu-lilotomab satetraxetan (U-2932 [1]; 1000 nM, time (day): 4) | growth inhibition by drug plus 177Lu-lilotomab satetraxetan (U-2932 [1]; 1000 nM, time (day): 5) | growth inhibition by drug plus 177Lu-lilotomab satetraxetan (U-2932 [1]; 1000 nM, time (day): 6) | growth inhibition by drug plus 177Lu-lilotomab satetraxetan (RIVA [2]; 10 nM, time (day): 3) | growth inhibition by drug plus 177Lu-lilotomab satetraxetan (RIVA [2]; 10 nM, time (day): 4) | growth inhibition by drug plus 177Lu-lilotomab satetraxetan (RIVA [2]; 10 nM, time (day): 5) | growth inhibition by drug plus 177Lu-lilotomab satetraxetan (RIVA [2]; 10 nM, time (day): 6) | growth inhibition by drug plus 177Lu-lilotomab satetraxetan (RIVA [2]; 100 nM, time (day): 3) | growth inhibition by drug plus 177Lu-lilotomab satetraxetan (RIVA [2]; 100 nM, time (day): 4) | growth inhibition by drug plus 177Lu-lilotomab satetraxetan (RIVA [2]; 100 nM, time (day): 5) | growth inhibition by drug plus 177Lu-lilotomab satetraxetan (RIVA [2]; 100 nM, time (day): 6) | growth inhibition by drug alone (RIVA [3]; 10 nM, time (day): 3) | growth inhibition by drug alone (RIVA [3]; 10 nM, time (day): 4) | growth inhibition by drug alone (RIVA [3]; 10 nM, time (day): 5) | growth inhibition by drug alone (RIVA [3]; 10 nM, time (day): 6) | growth inhibition by drug alone (RIVA [3]; 100 nM, time (day): 3) | growth inhibition by drug alone (RIVA [3]; 100 nM, time (day): 4) | growth inhibition by drug alone (RIVA [3]; 100 nM, time (day): 5) | growth inhibition by drug alone (RIVA [3]; 100 nM, time (day): 6) | growth inhibition by drug alone (U-2932 [4]; 1000 nM, time (day): 5) | growth inhibition by drug alone (U-2932 [4]; 10 nM, time (day): 3) | growth inhibition by drug alone (U-2932 [4]; 10 nM, time (day): 4) | growth inhibition by drug alone (U-2932 [4]; 10 nM, time (day): 5) | growth inhibition by drug alone (U-2932 [4]; 10 nM, time (day): 6) | growth inhibition by drug alone (U-2932 [4]; 1000 nM, time (day): 3) | growth inhibition by drug alone (U-2932 [4]; 1000 nM, time (day): 4) | growth inhibition by drug alone (U-2932 [4]; 1000 nM, time (day): 6)
Cc1ccc(-c2csc3ncnc(SCCC(=O)O)c23)cc1 | -0.0558 | -0.00644 | 0.0127 | 0.0699 | -0.0374 | 0.018 | 0.0424 | 0.16 | 0.458 | 0.495 | 0.522 | 0.525 | 0.365 | 0.436 | 0.45 | 0.472 |  |  |  |  |  |  |  |  |  |  |  |  |  |  |  | 
N#CC[C@H](C1CCCC1)n1cc(-c2ncnc3[nH]ccc23)cn1 | 0.00599 | 0.0333 | -0.193 | 0.112 | -0.166 | -0.0146 | -0.0674 | -0.122 | 0.32 | 0.445 | 0.469 | 0.488 | 0.269 | 0.379 | 0.376 | 0.348 | 0.0229 | -0.0212 | -0.0792 | -0.268 | -0.143 | -0.098 | -0.128 | -0.247 |  |  |  |  |  |  |  | 
O=C1[C@H](CC[C@H](O)c2ccc(F)cc2)[C@@H](c2ccc(O)cc2)N1c1ccc(F)cc1 [Ezetimibe (Zetia)] | 0.101 | 0.145 | 0.218 | 0.274 | 0.142 | 0.17 | 0.216 | 0.332 | 0.537 | 0.594 | 0.604 | 0.623 | 0.406 | 0.479 | 0.489 | 0.494 | 0.0453 | 0.0693 | -0.0268 | -0.174 | -0.17 | -0.068 | -0.0985 | -0.21 |  |  |  |  |  |  |  | 
N#Cc1ccc(C(c2ccc(C#N)cc2)n2cncn2)cc1 [Letrozole] | -0.121 | -0.0795 | -0.0651 | 0.00121 | -0.131 | -0.067 | -0.0375 | 0.0441 | 0.418 | 0.498 | 0.524 | 0.535 | 0.319 | 0.397 | 0.409 | 0.401 | -0.194 | -0.245 | -0.249 | -0.307 | -0.0878 | -0.169 | -0.207 | -0.242 |  |  |  |  |  |  |  | 
O=C(O)Cc1cccc(OCCCN(Cc2cccc(C(F)(F)F)c2Cl)CC(c2ccccc2)c2ccccc2)c1 | 0.0517 | 0.0894 | 0.143 | 0.142 | 0.162 | 0.224 | 0.223 | 0.228 | 0.667 | 0.666 | 0.678 | 0.677 | 0.86 | 0.858 | 0.874 | 0.893 | 0.0962 | 0.115 | 0.0874 | -0.0108 | 0.667 | 0.512 | 0.515 | 0.524 |  |  |  |  |  |  |  | 
C[C@@H]1CCN(C(=O)CC#N)C[C@@H]1N(C)c1ncnc2[nH]ccc12 | -0.0798 and -0.0527 |  |  |  | -0.1 and -0.107 |  |  |  | 0.396 and 0.421 | 0.461 and 0.516 | 0.484 and 0.536 | 0.5 and 0.538 | 0.367 and 0.379 | 0.424 and 0.434 | 0.412 and 0.435 | 0.396 and 0.419 |  |  |  | -0.145 and -0.158 |  |  |  | -0.23 and -0.152 | -0.0604 and -0.0478 |  |  |  |  |  |  | 
COc1cc2c(NC3CCN(C)CC3)nc(N3CCCN(C)CC3)nc2cc1OCCCN(C)C | -0.0493 | -0.0119 | 0.0125 | 0.00172 | -0.0195 | -0.0136 | 0.00791 | 0.0785 | 0.365 | 0.464 | 0.475 | 0.499 | 0.316 | 0.452 | 0.453 | 0.469 | -0.117 | -0.195 | -0.474 | -0.819 | -0.568 | -0.503 | -0.528 | -0.706 |  |  |  |  |  |  |  | 
CCOc1ccc(Nc2nc(-c3c(C)nc4ccccn34)cs2)cc1 | 0.151 | 0.185 | 0.267 | 0.311 | 0.968 | 0.978 | 0.983 | 0.987 |  |  |  |  |  |  |  |  | 0.0293 | 0.0644 | -0.0241 | -0.237 | 0.931 | 0.948 | 0.951 | 0.952 | 0.979 | 0.225 | 0.209 | 0.0949 | 0.0852 | 0.961 | 0.972 | 0.982
CNC(=O)c1ccccc1Sc1ccc2c(/C=C/c3ccccn3)n[nH]c2c1 [Axitinib] | 0.0328 | 0.0444 | 0.0505 | 0.163 | -0.0364 | 0.0807 | 0.114 | 0.196 |  |  |  |  |  |  |  |  | -0.0928 | -0.118 | -0.216 | -0.609 | -0.116 | -0.0759 | -0.117 | -0.195 | -0.0091 | -0.00761 | 0.0176 | 0.0231 | -0.0205 | 0.0126 | 0.0489 | -0.0631
c1ccc2c(-c3cnn4cc(-c5ccc(N6CCNCC6)cc5)cnc34)ccnc2c1 | -0.113 | -0.0441 | 0.0116 | 0.0932 | -0.0291 | -0.0174 | 0.0152 | 0.209 | 0.399 | 0.521 | 0.544 | 0.537 | 0.307 | 0.408 | 0.431 | 0.436 | -0.24 | -0.273 | -0.265 | -0.249 | -0.167 | -0.254 | -0.224 | -0.213 |  |  |  |  |  |  |  | 
COc1cc2c(cc1O)CC[C@@H]1[C@@H]2CC[C@]2(C)[C@@H](O)CC[C@@H]12 [2-Methoxyestradiol] | -0.116 | -0.0531 | 0.00475 | 0.11 | 0.704 | 0.761 | 0.783 | 0.814 | 0.476 | 0.534 | 0.548 | 0.552 | 0.308 | 0.401 | 0.422 | 0.439 |  |  |  |  |  |  |  |  |  |  |  |  |  |  |  | 

Source: the supplement of paper PMC6897291
